Screen size: about 5,500 compounds; about 2,000 (36%) were called active. Another 18% or so got no clear call; they are omitted. Cut-off read from the data, not from the text of the source: active = normalized growth mostly below about 0.91 (no sharp cut-off); inconclusive = no clear call, values can overlap the other calls; inactive = mostly above about 0.92. The list shows a part of the results.
Assay: chemical genetic growth profiling, strain panel (AID 1159580);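 note: tested at 20 µM; growth read once vehicle control cultures reached saturation at 30 °C; 1 = growth at the plate median or of vehicle wells; lower values mean less growth of the strain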
Settings: S. cerevisiae deletion strains, growth OD
[1] = locus YBR229C, strain ROT2, hits give low values
[2] = locus YCL061C, strain MRC1, hits give low values
[3] = locus YDL101C, strain DUN1, hits give low values
[4] = locus YGR078C, strain PAC10, hits give low values
[5] = locus YJL187C, strain SWE1, hits give low values
[6] = locus YJR043C, strain POL32, hits give low values
[7] = locus YKL190W, strain CNB1, hits give low values
[8] = locus YLR039C, strain RIC1, hits give low values
[9] = locus YMR307W, strain GAS1, hits give low values
[10] = locus YNL153C, strain GIM3, hits give low values
[11] = locus YPL055C, strain LGE1, hits give low values
[12] = locus YPL241C, strain CIN2, hits give low values
[13] = locus YGR229C, strain SMI1, hits give low values
[14] = locus YJR075W, strain HOC1, hits give low values
[15] = locus YMR263W, strain SAP30, hits give low values
[16] = locus YNL322C, strain KRE1, hits give low values

Measured: normalized growth

COC(=O)[C@@H]1OC(=O)C2OC23[C@@]1(C)CCC1[C@@]2(C)CCC(=O)C(C)(C)C2C[C@@H](OC(C)=O)[C@]13C (some centres undefined)
inactive: locus YAL021C, strain ccr4, hits give low values 1.01 | locus YAL026C, strain drs2, hits give low values 1.01 | locus YAL030W, strain snc1, hits give low values 1.01 | locus YBL061C, strain skt5, hits give low values 1.01 | locus YBR009C, strain hhf1, hits give low values 1.01 | locus YBR021W, strain FUR4, hits give low values 1.03 | locus YBR023C, strain chs3, hits give low values 1.01 | locus YBR171W, strain sec66, hits give low values 1.02 | [1] 1.01 | locus YBR231C, strain swc5, hits give low values 1.01 | locus YBR279W, strain paf1, hits give low values 1.02 | locus YCL011C, strain gbp2, hits give low values 1.01 | locus YCL016C, strain dcc1, hits give low values 1.02 | locus YCL029C, strain bik1, hits give low values 1.04 | [2] 1.01 | locus YCL069W, strain vba3, hits give low values 1.01 | locus YCR088W, strain abp1, hits give low values 1.02 | locus YDL005C, strain med2, hits give low values 1.02 | locus YDL035C, strain GPR1, hits give low values 1.05 | locus YDL040C, strain nat1, hits give low values 1.02 | locus YDL074C, strain BRE1, hits give low values 1.14 | [3] 1.04 | locus YDL185W, strain tfp1, hits give low values 1.01 | locus YDL192W, strain arf1, hits give low values 1.02 | locus YDR001C, strain nth1, hits give low values 1.01 | locus YDR069C, strain doa4, hits give low values 1.02 | locus YDR101C, strain arx1, hits give low values 1.01 | locus YDR137W, strain rgp1, hits give low values 1.01 | locus YDR159W, strain sac3, hits give low values 1.01 | locus YDR162C, strain NBP2, hits give low values 1.04 | locus YDR195W, strain ref2 0.999 | locus YDR297W, strain sur2, hits give low values 1.01 | locus YDR318W, strain mcm21, hits give low values 1.02 | locus YDR334W, strain swr1, hits give low values 1.02 | locus YDR335W, strain msn5, hits give low values 1.02 | locus YDR388W, hits give low values 1.01 | locus YDR392W, strain spt3, hits give low values 1.01 | locus YDR502C, strain sam2, hits give low values 1.01 | locus YEL003W, strain gim4, hits give low values 1.02 | locus YEL037C, strain rad23, hits give low values 1.02 | locus YEL061C, strain CIN8 (second series), hits give low values 1.03 | locus YER015W, strain faa2, hits give low values 1.02 | locus YER016W, strain bim1, hits give low values 1.02 | locus YER110C, hits give low values 0.992 | locus YER111C, strain swi4, hits give low values 1.01 | locus YER155C, strain BEM2 (second series), hits give low values 1.03 | locus YER155C, strain BEM2, hits give low values 1 | locus YER167W, strain BCK2, hits give low values 1.01 | locus YFR010W, strain ubp6, hits give low values 1.01 | locus YGL078C, strain dbp3, hits give low values 1 | locus YGL086W, strain mad1, hits give low values 1.02 | locus YGL167C, strain pmr1, hits give low values 1.02 | locus YGL173C, strain kem1, hits give low values 1.01 | locus YGL227W, strain vid30, hits give low values 1.02 | locus YGL240W, strain doc1, hits give low values 1.02 | locus YGL248W, strain PDE1, hits give low values 1.05 | locus YGL253W, strain hxk2, hits give low values 1.01 | [4] 1.05 | locus YGR135W, strain pre9, hits give low values 1.05 | locus YGR252W, strain gcn5, hits give low values 1.08 | locus YHR013C, strain ard1, hits give low values 1.02 | locus YHR027C, strain rpn1, hits give low values 1.02 | locus YHR079C, strain IRE1 (second series), hits give low values 0.995 | locus YHR094C, strain hxt1, hits give low values 0.992 | locus YHR129C, strain ARP1, hits give low values 1.03 | locus YHR142W, strain chs7, hits give low values 1.03 | locus YHR200W, strain rpn10, hits give low values 1.02 | locus YIL066C, strain RNR3, hits give low values 1.02 | locus YIL073C, strain SPO22, hits give low values 1.1 | locus YIL125W, strain kgd1, hits give low values 1.01 | locus YIR030C, strain dcg1, hits give low values 0.991 | locus YJL092W, strain hpr5, hits give low values 1.01 | locus YJL095W, strain BCK1 (second series), hits give low values 1.01 | locus YJL095W, strain BCK1, hits give low values 1.1 | locus YJL115W, strain asf1, hits give low values 1 | locus YJL129C, strain trk1, hits give low values 1.03 | locus YJL134W, strain LCB3, hits give low values 1.01 | locus YJL154C, strain vps35, hits give low values 1.03 | locus YJL164C, strain tpk1, hits give low values 1.03 | locus YJL166W, strain qcr8, hits give low values 1.01 | locus YJL168C, strain set2, hits give low values 1.01 | locus YJL187C, strain SWE1 (second series), hits give low values 1.03 | [5] 1.02 | [6] 1.09 | locus YKL009W, strain mrt4, hits give low values 1 | locus YKL068W, hits give low values 1.01 | locus YKL085W, strain MDH1 (second series), hits give low values 0.994 | locus YKL085W, strain MDH1, hits give low values 0.994 | locus YKL160W, strain elf1, hits give low values 1.02 | [7] 1.02 | locus YKR001C, strain vps1, hits give low values 1.06 | locus YKR026C, strain gcn3, hits give low values 1.02 | locus YKR091W, strain srl3, hits give low values 1.02 | locus YLL001W, strain dnm1, hits give low values 1.01 | locus YLL026W, hits give low values 1.02 | locus YLL041C, strain sdh2, hits give low values 1.01 | locus YLR027C, strain aat2, hits give low values 1.03 | [8] 1.13 | locus YLR058C, strain SHM2, hits give low values 1.04 | locus YLR102C, strain apc9, hits give low values 0.99 | locus YLR221C, strain rsa3, hits give low values 1.01 | locus YLR258W, strain gsy2, hits give low values 1.01 | locus YLR262C, strain YPT6 (second series), hits give low values 1.03 | locus YLR268W, strain sec22, hits give low values 1.04 | locus YLR320W, strain mms22, hits give low values 1.02 | locus YLR330W, strain CHS5, hits give low values 1.01 | locus YLR342W, strain FKS1 (second series), hits give low values 1.03 | locus YLR342W, strain FKS1, hits give low values 1.02 | locus YLR357W, strain rsc2, hits give low values 1 | locus YLR370C, strain arc18, hits give low values 1.01 | locus YLR371W, strain rom2, hits give low values 1.02 | locus YLR384C, strain iki3, hits give low values 1.04 | locus YLR418C, strain cdc73, hits give low values 1.06 | locus YML016C, strain PPZ1, hits give low values 1.01 | locus YML032C, strain rad52, hits give low values 0.992 | locus YML120C, strain ndi1, hits give low values 1.02 | locus YML124C, strain tub3, hits give low values 0.99 | locus YMR058W, strain fet3, hits give low values 1.01 | locus YMR078C, strain ctf18, hits give low values 0.998 | locus YMR125W, strain sto1, hits give low values 1.02 | locus YMR129W, hits give low values 1.01 | locus YMR205C, strain PFK2, hits give low values 1.02 | locus YMR223W, strain ubp8, hits give low values 1.01 | locus YMR231W, strain pep5, hits give low values 1 | [9] 1.2 | locus YNL067W, strain RPL9B, hits give low values 1.03 | locus YNL071W, strain lat1, hits give low values 1.02 | [10] 1.06 | locus YNL209W, strain ssb2, hits give low values 1.02 | locus YNL233W, strain BNI4, hits give low values 1.08 | locus YNL248C, strain rpa49, hits give low values 1.01 | locus YNL250W, strain rad50, hits give low values 1.01 | locus YNL271C, strain bni1, hits give low values 0.997 | locus YNL298W, strain CLA4, hits give low values 1.01 | locus YNL307C, strain MCK1, hits give low values 0.995 | locus YNL322C, strain KRE1 (second series), hits give low values 1.02 | locus YNR049C, strain mso1, hits give low values 1.01 | locus YNR052C, strain pop2, hits give low values 0.989 | locus YOL012C, strain htz1 1.07 | locus YOL147C, strain pex11, hits give low values 1 | locus YOR001W, strain rrp6, hits give low values 1.02 | locus YOR061W, strain CKA2, hits give low values 1.02 | locus YOR069W, strain VPS5, hits give low values 1.01 | locus YOR070C, strain gyp1, hits give low values 1 | locus YOR080W, strain dia2, hits give low values 1.01 | locus YOR083W, strain WHI5, hits give low values 1.02 | locus YOR106W, strain vam3, hits give low values 1.01 | locus YOR136W, strain idh2, hits give low values 0.993 | locus YOR144C, strain elg1, hits give low values 0.993 | locus YOR184W, strain ser1, hits give low values 1.03 | locus YOR265W, strain rbl2, hits give low values 1.01 | locus YOR270C, strain vph1, hits give low values 1.05 | locus YOR290C, strain snf2, hits give low values 1.02 | locus YOR316C, strain cot1, hits give low values 1 | locus YPL051W, strain arl3, hits give low values 0.993 | [11] 1.11 | locus YPL078C, strain atp4, hits give low values 1.01 | locus YPL106C, strain sse1, hits give low values 1.01 | locus YPL240C, strain hsp82, hits give low values 1.01 | [12] 1.01 | locus YPR119W, strain clb2, hits give low values 0.993 | locus YPR141C, strain kar3, hits give low values 0.994 | locus YPR163C, strain tif3, hits give low values 1.01 | locus YPR167C, strain met16, hits give low values 1.01 | strain wtn01, hits give low values 1.02

CC(C)c1ccc2c(c1)c(SC(C)(C)C)c(CC(C)(C)C(=O)O)n2Cc1ccc(Cl)cc1
inactive: locus YAL040C, strain CLN3, hits give low values 1.02 | locus YCL061C, strain MRC1 (second series), hits give low values 1 | locus YDR363W, strain ESC2, hits give low values 1 | locus YER002W, strain NOP16, hits give low values 1.03 | [13] 1.03 | [14] 1.02 | [15] 1.01 | [9] 1 | locus YNL128W, strain TEP1, hits give low values 0.967 | [10] 0.972 | locus YNL175C, strain NOP13, hits give low values 1.01 | locus YNL197C, strain WHI3, hits give low values 1.01 | locus YNL224C, strain SQS1, hits give low values 1.01 | [16] 1.01 | locus YOR083W, strain WHI5 (second series), hits give low values 0.992

NC(=O)N[C@@H]1O[C@H](CO)[C@@H](O)[C@H](O)[C@H]1O
inactive: locus YAL013W, strain DEP1, hits give low values 1.03 | [1] 1.01 | [2] 0.987 | [3] 0.994 | locus YDR150W, strain NUM1, hits give low values 0.992 | locus YEL061C, strain CIN8, hits give low values 1.02 | [4] 0.993 | [13] 1 | locus YHR030C, strain SLT2, hits give low values 1 | locus YHR087W, strain rtc3, hits give low values 1.01 | [5] 1.01 | [6] 0.975 | [14] 1 | [7] 1.01 | [8] 1.02 | locus YLR058C, strain SHM2 (second series), hits give low values 1.01 | locus YLR085C, strain ARP6, hits give low values 1.07 | locus YLR262C, strain YPT6, hits give low values 0.981 | locus YML094W, strain GIM5, hits give low values 1.02 | locus YMR219W, strain ESC1, hits give low values 1.01 | [15] 0.999 | [9] 1.02 | [10] 0.989 | locus YNL298W, strain CLA4 (second series), hits give low values 1.05 | [16] 1 | locus YNR030W, strain Alg12, hits give low values 1.02 | [11] 1.04 | [12] 1.04 | locus YPR135W, strain CTF4, hits give low values 0.98
